# Compounds with a hit are over-represented: about 10% of the library has one in this group of screens.
# HP1b chromo inh – HP1-beta chromodomain-methylated histone interaction inhibition. P83916. AlphaScreen HP1-beta / biotin-H3K9me3 peptide binding. Potency, µM (series often up to 114 µM), for the others: top-dose activity change, negative = inhibition, actives largely listed as inhibitors. 390,000 compounds, 0.56% hits. AID 540317; note: nearly all actives have a fitted effect of over 70% in size
# Target sequence (P83916 whole entry, looked up): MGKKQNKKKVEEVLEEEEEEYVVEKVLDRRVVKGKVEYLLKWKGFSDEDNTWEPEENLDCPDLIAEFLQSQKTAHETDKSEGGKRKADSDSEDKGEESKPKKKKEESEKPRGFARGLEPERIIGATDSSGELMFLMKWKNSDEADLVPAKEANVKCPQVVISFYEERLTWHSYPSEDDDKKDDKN
#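 Compound inhibition of the preformed complex between 50 nM HP1-beta and 50 nM biotinylated H3K9me3 peptide was read by AlphaScreen. Buffer was PBS pH 7.4 with 0.01% Tween-20. Incubations ran 30 min at room temperature, with 10 ug/mL donor/acceptor beads.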
# G9a inh – blocks human histone lysine methyltransferase G9a; G9a H3K9 monomethylation, AlphaScreen, 2 h; Q96KQ7; 350,000 compounds, 8.8% hits; AID 504332; Potency, µM (top dose mostly 102 µM), without a hit: at the highest dose activity, negative = inhibition, most hits filed as inhibitors; note: % is set by controls: 0 for no effect and ±100 for the full control effect; nearly all actives have a fitted effect of over 75% in size
# Target sequence (Q96KQ7 913-1193 limits assumed): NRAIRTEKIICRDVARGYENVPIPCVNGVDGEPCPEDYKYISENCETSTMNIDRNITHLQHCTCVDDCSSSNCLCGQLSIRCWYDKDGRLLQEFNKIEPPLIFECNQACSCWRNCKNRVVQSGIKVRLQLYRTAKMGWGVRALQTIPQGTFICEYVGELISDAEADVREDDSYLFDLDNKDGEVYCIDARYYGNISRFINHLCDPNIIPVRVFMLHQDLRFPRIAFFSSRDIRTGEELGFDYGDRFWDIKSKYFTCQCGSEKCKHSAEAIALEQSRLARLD
#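 Methyltransferase reactions run at room temperature for 2 h (20 nM enzyme, 500 nM biotin-H3K9 peptide, 20 uM SAM) after a 15 min compound preincubation; product detected by AlphaScreen beads and anti-H3K9me1 antibody.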
# BAZ2B inh – blocks human BAZ2B. AID 504333. AlphaScreen BAZ2B-H3K14Ac peptide displacement. Q9UIF8. Potency, µM (series often up to 114 µM), for the others: at the top dose activity change, negative = inhibition, most hits filed as inhibitors. 360,000 compounds, 4.4% hits; note: % is set by controls: 0 for no effect and ±100 for the full control effect; nearly all actives have a fitted effect of over 60% in size
#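 BAZ2B 50 nM plus b-H3(5-23)K14Ac 50 nM, PBS pH 7.4/0.01% Tween-20, 30 min RT; compound added (max 110 uM), 30 min RT; streptavidin donor/Ni-chelate acceptor beads 10 ug/mL final, 20 min dark; AlphaScreen read.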
# JMJD2A Tudor inh – inhibitors of human JMJD2A Tudor domain; AlphaScreen JMJD2A-Tudor / H3K4me3 peptide binding; 390,000 compounds, 4.4% hits; Potency, µM (doses to about 114 µM), without a hit: at the top dose activity change, negative = inhibition, hits mostly inhibitors; O75164; note: % is set by controls: 0 for no effect and ±100 for the full control effect; nearly all actives have a fitted effect of over 50% in size
# GLS inhibitor – blocks human kidney-isoform glutaminase activity; O94925; GLS enzymatic activity, qHTS titration; Potency, µM (highest dose often 45.5 µM), inactives show at the top dose activity change, negative = inhibition, hits mostly inhibitors; 410,000 compounds, 0.21% hits; AID 624170; note: % is set by controls: 0 for no effect and ±100 for the full control effect
#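 Coupled fluorescence readout: glutamate oxidase/HRP/Amplex Red detect glutamate formed by hKGA from L-glutamine (1 mM solution added). Buffer 45 mM KH2PO4 pH 8.2, 0.02% Tween-20; reads at t0 and 30 min RT.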
# An asterisk follows results filed as active; ? = inconclusive; · = no result given; [ ] = remark or other dose. Calls come from the whole dose curve; as a rule, active = well fitted curve in the direction sought with a large enough effect; inconclusive = small, poorly fitted or top-dose-only effect, or another doubt; inactive = no such curve, though single readings can be large; an effect the other way counts as inactive or inconclusive. Potency is the fitted concentration of half-maximal effect.
SMILES,HP1b chromo inh,G9a inh,BAZ2B inh,JMJD2A Tudor inh,GLS inhibitor
CCC1CN(C(=O)N2CCC(C(=O)NCc3ccc(C)o3)CC2)c2cc(C)ccc2O1 (stereo not drawn),22%,45µM*,-23%,-26%,-11%
Nc1ccc(O)c2c1C(=O)c1ccccc1C2=O,?,7.1µM*,4µM*,5.6µM*,7.9µM*
Fc1ccc(-c2nc(-c3cccs3)[nH]c2-c2ccc(F)cc2)cc1,-16%,?,45µM*,?,0%
CC1(C)CC(NC(=S)Nc2ccc(S(N)(=O)=O)cc2)CC(C)(C)N1,27%,50µM*,-7%,-1%,-3%
CC(=O)Nc1ccc(C=NNc2ccc([N+](=O)[O-])cc2S(=O)(=O)Nc2ccccc2C(=O)O)cc1,12%,·,·,?,?
Cc1ccnc(SCC(=O)c2ccc([N+](=O)[O-])cc2)n1,10%,13µM*,?,-29%,6%
CCOC(=O)CSC1=Nc2ccccc2C2=NC(CC(=O)NCc3ccc(OC)cc3)C(=O)N12 (stereo not drawn),20%,-50%[59 µM],-7%,-17%,2.2µM*
CCCCCOc1ccc(Br)cc1CSC(=N)N,14%,-12%[59 µM],6%,-31%,-6%
c1ccc(NCCCNc2ccccc2)cc1,-32%,?,50µM*,?,28%
O=C(NCc1ccccc1F)C1CCCN1C(=O)Nc1ccc(F)cc1 (stereo not drawn),43%,-7%,-23%,-12%,11%
CCOc1cc(CNn2cnnc2)cc(Cl)c1OCC(=O)NC(C)(C)C,34%,17%,-32%,-4%,-1%
CC(=O)c1sc(C(=O)O)c(-c2ccco2)c1-c1ccco1,19%,·,-13%,-25%,20µM*
NC1CCN(c2c(F)cc3c(=O)c(C(=O)O)cn(C4CC4)c3c2Cl)C1 (stereo not drawn),48%,71µM*,?,-15%,-10%
COc1ccccc1-c1ccc(/C=C2/C=C(CC(C)C)OC2=O)o1,?,10µM*,40µM*,?,20%
CC(C)CNC(=O)CSc1nnc2ccccn12,45%,45µM*,-7%,-3%,0%
CC(Sc1nnc(COc2ccc(Cl)cc2)o1)C(=O)Nc1ccc(N2CCOCC2)cc1 (stereo not drawn),19%,35µM*,13%,-11%,9%
COc1cc(NC(=O)CCc2c(C)nc3c(-c4ccc(F)cc4)c(C)nn3c2C)cc(OC)c1OC,40%,14%[59 µM],-15%,-18%,-8%
N#CC1=C(S)N(c2ccc(F)cc2)C2(CCCCC2)NC1=O,38%,35µM*,?,-11%,22%
O=c1[nH]c(=O)c2[nH]c(=S)n(-c3ccccc3)c2[nH]1,-7%,·,·,40µM*,8%
CC(C)c1cccc(C(C)C)c1NC(=O)CN1C(=O)NC2(CCCCCCC2)C1=O,29%,22%[12.7 µM],2%,-10%,-9%
Cc1c(N(C)C)nc2ccccc2c1N,14µM*,?,45µM*,1µM*,5%
COc1cccc(/C=N/NC(=O)C(=O)N/N=C/c2cccc(OC)c2O)c1O,37%,5%,50µM*,100µM*,4%
CC(=Nc1ccccc1)c1sc2ccccc2c1O,-15%,?,?,56µM*,7%
CCOc1ccc(C(=O)NC(=S)Nc2ccccc2N2CCC(C)CC2)cc1[N+](=O)[O-],-1%,-4%[59 µM],?,-27%,-3%
C=CCNc1nc(-c2c(C)nc3ncccn23)cs1,14%,5%[0.501 µM],-4%,-11%,4%
SMILES,HP1b chromo inh,G9a inh,BAZ2B inh,JMJD2A Tudor inh,GLS inhibitor
Cc1nn(C)c(C)c1NC(=O)CCl,17%,45µM*,35µM*,-26%,-11%
O=C(C[n+]1ccccc1)N/N=C/c1ccc(Cl)c(Cl)c1,10%,-7%,50µM*,22µM*,-17%
O=C(COc1ccccc1)NNC(=S)NC(=O)c1ccccc1,5%,2.2µM*,·,18µM*,10%
O=S(=O)(Nc1cccc(-c2ccc(N3CCOCC3)nn2)c1)c1cc(Cl)ccc1Cl,15%,?,-1%,-18%,17%
O=C(CSc1cn(CCNC(=O)c2ccccc2)c2ccccc12)NCC1CCCO1 (stereo not drawn),29%,1%,-5%,-12%,13%
COc1cc(NC(=O)CN2CCC(C)CC2)c(C)cc1[N+](=O)[O-],15%,-13%,0%,-21%,1%
N#CN1CCC(NC(=O)c2cccc(F)c2)CC1,·,·,·,-12%,·
COC(=O)c1ccc(NC(=S)N2CCN(C(=O)c3ccco3)CC2)cc1,9%,32µM*,-21%,-7%,-3%
COc1ccc(C2NC(=O)NC3=C2C(=O)CCC3)cc1 (stereo not drawn),12%,-12%,-4%,-11%,-2%
COc1ccc(Br)cc1CNC(=O)c1ccc2c(c1)nc1n2CCCCC1,23%[57 µM],4%[59 µM],-2%,-17%,4%
O=C(CCCN1C(=O)CCC1=O)Nc1ccccc1F,5%,56µM*,?,-18%,-1%
Cc1ccccc1C(=O)Nc1ccc2c(c1)OCCO2,31%,6%,-12%,-1%,-2%
Cc1ccc(C)c(NC(=O)Cn2cc(C(=O)C3CCCCC3)c3ccccc32)c1,32%,-4%[59 µM],3%[57.1 µM],-3%,-2%
Cc1nc(SCn2nnc3ccccc3c2=O)nc(C)c1C,51%,-3%[59 µM],18%,-2%,13%
O=C1C(Cl)=C(Nc2cccc(O)c2)C(=O)N1Cc1ccccc1,?,35µM*,?,45µM*,-19%
O=C(Nc1ccc(-c2nc3ccccc3[nH]2)cc1)c1ccco1,16%,?,0%,-25%,6%
CCCNC(=O)Cn1cnc2sc(C(=O)NCCCN3CCOCC3)c(C)c2c1=O,61%,·,-13%,-2%,0%
COc1cc2sc3ccc(C#CC4(O)CCCCC4)cc3c(=O)c2cc1OC,43%,·,·,3%,-8%
CCCC(=O)Nc1ccc(-c2nc3ncccc3o2)cc1C,29%,4%[59 µM],-7%,-4%,-18%
CCN(CC)c1ccc(NC(=O)OC)cc1,-29%,3.5µM*,?,?,?
O=C1C(=O)N(CCN2CCOCC2)C(c2ccccc2F)/C1=C(\O)c1ccc(S(=O)(=O)N2CCOCC2)cc1 (stereo not drawn),10%,50µM*,-23%,-15%,-4%
Cc1ccc(S(=O)(=O)N2CCCN(C(C)c3nc4ccccc4c(=O)[nH]3)CC2)cc1 (stereo not drawn),30%,-4%[12.7 µM],-32%,-10%,0%
O=C(CSc1nc2ccccc2s1)NNC(=S)Nc1ccc(Br)cc1,16%,?,1%,-32%,-33%

# High-throughput results from PubChem BioAssay.
